# Experimental data from PubChem BioAssay (NCI).
# Values joined by “and” are separate entries in the source; they are usually repeats but may differ in a detail not shown here. Equal values may be shown once. About 79,000 compounds went through this panel and 15% of them were active in at least one assay; those are over-represented in the sample as a whole. More than one record can exist for a structure, and the calls need not agree. Active and inactive are the calls of the source. Rule as the data show it: active = growth inhibition above about 70%; inactive = the rest.
# Key:
# [1] = NCI Yeast Anticancer Drug Screen. Data for the rad50 strain (AID 155);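 also: 0% = growth of vehicle-only cultures of the same strain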; settings: S. cerevisiae rad50 strain growth inhibition; at 50.0 µM; stronger effect = higher value
# Summary of the method: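 Growth of the mutant yeast was measured after compound exposure and referenced to vehicle-treated cultures.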
# [2] = NCI Yeast Anticancer Drug Screen. Data for the mec2-1 strain (AID 157); settings: S. cerevisiae mec2-1 strain, at 50.0 µM, stronger effect = higher value
# Summary of the method: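 Readout is yeast growth inhibition, normalised to vehicle-treated controls, in the mec2-1 strain exposed to compound.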
# [3] = NCI Yeast Anticancer Drug Screen. Data for the sgs1 mgt1 strain (AID 161);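 also: 0% = growth of cultures given vehicle only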; settings: S. cerevisiae sgs1 mgt1 strain, at 50.0 µM, stronger effect = higher value
# Summary of the method: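 Yeast cells carrying a defined DNA-repair defect were exposed to test compounds. Growth inhibition was measured relative to vehicle-treated controls.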
# [4] = NCI Yeast Anticancer Drug Screen. Data for the cln2 rad14 strain (AID 165);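 also: 0% = growth equal to vehicle treated cultures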; settings: S. cerevisiae cln2 rad14 strain, at 50.0 µM, stronger effect = higher value
# Summary of the method: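 Relative to vehicle controls, growth inhibition of compound-treated cln2 rad14 yeast was recorded.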
# [5] = NCI Yeast Anticancer Drug Screen. Data for the bub3 strain (AID 167); settings: S. cerevisiae bub3 mutant strain, at 50.0 µM, stronger effect = higher value
# Summary of the method: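 Whole-cell yeast assay. The mutant strain was incubated with compounds, and growth inhibition was determined by comparison with vehicle-treated cells.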
# [6] = NCI Yeast Anticancer Drug Screen. Data for the mlh1 rad18 strain (AID 175); settings: S. cerevisiae mlh1 rad18 strain growth inhibition; at 50.0 µM; stronger effect = higher value
# Summary of the method: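 Test agents were incubated with a yeast strain of defined genotype (DNA damage repair defect). Inhibition of growth was derived by comparison with vehicle-exposed cultures.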
SMILES,growth inhibition [1],growth inhibition [2],growth inhibition [3],growth inhibition [4],growth inhibition [5],growth inhibition [6]
COc1ccc(NC2=NCCO2)c2ccccc12,-11.9% (inactive),-42.3% (inactive),-31.1% (inactive),-0.3% (inactive),-13.4% (inactive),-20.9% (inactive)
N[C@H]1C2C3CC4C5CC(C42)C1(c1ccccc1)C53 (stereo partly drawn),-20.4% (inactive),-5.25% (inactive),-0.05% (inactive),-5.2% (inactive),-12% (inactive),-6% (inactive)
COP(=O)(OC)C1(C(C)(C)C)CO1 (stereo not drawn),-1.75% (inactive),-4.9% (inactive),0.65% (inactive),-23.1% (inactive),-11.6% (inactive),0.5% (inactive)
O=C(c1ccccc1)C1C(c2ccccc2)N1Cc1ccccc1 (stereo not drawn),0.35% (inactive),12.2% (inactive),10.2% (inactive),6.15% (inactive),9.65% (inactive),-2.9% (inactive)
CCC[CH2][Sn]([CH2]C)([CH2]C)[CH2]C,40.4% (inactive),17.8% (inactive),35.7% (inactive),15.8% (inactive),20.9% (inactive),31.3% (inactive)
CC[C@@]1(O)C(=O)OCc2c1cc1n(c2=O)Cc2c-1nc1ccccc1c2C=Nc1ccc(N[C@@H]2c3cc4c(cc3[C@@H](c3cc(OC)c(O)c(OC)c3)[C@H]3C(=O)OC[C@@H]32)OCO4)cc1,49.7% (inactive) and 82.5% (active),71.6% (active) and 76.7% (active),69.9% (inactive) and 80.4% (active),54% (inactive) and 77.9% (active),50.3% (inactive) and 83.3% (active),46% (inactive) and 81.2% (active)
COc1ccc2c(c1OC)CC(N)C2O (stereo not drawn),9% (inactive),3.55% (inactive),7.8% (inactive),4.3% (inactive),15.2% (inactive),3.25% (inactive)
CN1CCC2=C(c3ccccc3)c3ccccc3C2C1 (stereo not drawn),10.3% (inactive),-0.55% (inactive),13.4% (inactive),-9.85% (inactive),3.8% (inactive),3.55% (inactive)
C1=C/CCC2NC2C/C=C/CCC/1 (stereo not drawn),-6.8% (inactive),-20.4% (inactive),-10.6% (inactive),-18.4% (inactive),-22.8% (inactive),-19.6% (inactive)
[CH3][Sb]([CH3])([CH3])([O]C(=O)C(Cl)Cl)[O]C(=O)C(Cl)Cl,10.1% (inactive),-7.15% (inactive),15.3% (inactive),-22.6% (inactive),-1.7% (inactive),2.9% (inactive)
CCC1CN2CCC3(C(=O)Nc4ccccc43)C2CC1/C(=C/OC)C(=O)OC (stereo not drawn),-1.8% (inactive),-12.3% (inactive),7.85% (inactive),2.55% (inactive),13.7% (inactive),12.4% (inactive)
CCOP(=O)(OCC)/C(C#N)=C(\C)c1ccco1,-26.4% (inactive),-28.9% (inactive),-15.3% (inactive),-18.4% (inactive),-11.6% (inactive),-1.2% (inactive)
Cc1cccc(NC(=O)CCl)c1,1.65% (inactive),-23.4% (inactive),10.8% (inactive),-4.6% (inactive),21.9% (inactive),19.8% (inactive)
Cc1cc(N(CCCl)CCCl)ccc1CN1CCCN(Cc2ccc(N(CCCl)CCCl)cc2C)C1c1ccccc1O,0.25% (inactive),14.5% (inactive),11.1% (inactive),-4.5% (inactive),0.05% (inactive),31.9% (inactive)
CCCCCCCCCCC(O)C1CCC(C(O)CCC(O)C2CCC(CCCCCCC[C@H](O)CC3=C[C@@H](C)OC3=O)O2)O1 (stereo partly drawn),31.4% (inactive),6.55% (inactive),1.55% (inactive),12.9% (inactive),19.1% (inactive),27.2% (inactive)
NNC(=O)c1cc([N+](=O)[O-])c(O)c([N+](=O)[O-])c1,-9.85% (inactive),-14.8% (inactive),8.35% (inactive),7.4% (inactive),11.8% (inactive),-5.55% (inactive)
CN(C)CCN(C)C.[C-]#[O+].[C-]#[O+].[C-]#[O+].[C-]#[O+].[W+2],-13% (inactive),-4.65% (inactive),-7.5% (inactive),-51.1% (inactive),2.1% (inactive),0.05% (inactive)
COC(=O)C1=NNC2(c3ccccc3Sc3ccccc32)C1C(=O)OC (stereo not drawn),-8.95% (inactive),-8.25% (inactive),-12.5% (inactive),25.5% (inactive),-18.9% (inactive),-11.8% (inactive)
